Source: PubChem BioAssay (National Center for Advancing Translational Sciences (NCATS))
Nrf2 inh = inhibitors of Nrf2 signaling; A549 ARE-Fluc reporter, luciferase luminescence, 18-24 h; Potency, µM (highest dose often 46 µM), actives largely listed as inhibitors; 2.1% of 360,000 active; AID 504444; further: nearly all actives have a fitted effect of over 60% in size
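Concentration-response testing used A549 ARE_Fluc cells at 5000 cells/well. Following an 18-24 h compound incubation, viability was read by fluorescence (Ex 405/Em 525) and luciferase output by luminescence.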
ELG1 repair inh = inhibitors of ELG1-dependent DNA repair in HEK293T cells | HEK293T ELG1-luciferase reporter, luminescence, 16 h; DNA damage induced by 5-fluorouridine | Potency, µM (top dose mostly 46.1 µM), most hits filed as inhibitors | 2.3% of 330,000 active | AID 504467; further: nearly all actives have a fitted effect of over 55% in size
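Step one: seed 2,000 cells per well. Step two: pin-transfer compound or DMSO alongside 5-fluorouridine. Step three: incubate 16 hr, 37 °C, 5% CO2. Step four: add ONE-Glo, wait 30 min, read luminescence.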
Nrf2 activator = activators of Nrf2 (ARE) signaling. AREc32 ARE-luciferase reporter (MCF7-derived line), luminescence, 24 h. Potency, µM (doses to about 46.1 µM), usual class: activators. 0.31% of 410,000 active. AID 624171; further: nearly all actives have a fitted effect of over 65% in size
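Quantitative high-throughput format: AREc32 reporter cells, 1000 per well, received compound by pin transfer and were incubated 24 hr at 37 deg C, 5% CO2, before Steady-Glo luminescence detection.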
IDH1 R132H inh = inhibitors of human mutant IDH1 R132H; 0.093% of 390,000 active; IDH1-R132H enzyme, NADPH consumption, diaphorase/resazurin fluorescence; Potency, µM (doses to about 76.6 µM), hits mostly inhibitors; O75874; further: nearly all actives have a fitted effect of over 65% in size
Target sequence (O75874 whole entry R132H, stated change not applied): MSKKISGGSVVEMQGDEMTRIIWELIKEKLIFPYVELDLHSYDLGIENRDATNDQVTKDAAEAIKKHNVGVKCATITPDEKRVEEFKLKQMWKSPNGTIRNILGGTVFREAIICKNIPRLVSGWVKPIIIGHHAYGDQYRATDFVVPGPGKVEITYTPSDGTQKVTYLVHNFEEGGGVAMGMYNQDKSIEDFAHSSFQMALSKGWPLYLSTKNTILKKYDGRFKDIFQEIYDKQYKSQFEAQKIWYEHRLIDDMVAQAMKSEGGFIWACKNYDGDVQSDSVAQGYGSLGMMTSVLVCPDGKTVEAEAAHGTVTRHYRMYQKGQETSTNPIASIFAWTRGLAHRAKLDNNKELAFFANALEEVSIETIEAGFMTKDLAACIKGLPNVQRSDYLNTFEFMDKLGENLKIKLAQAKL
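IDH1-R132H (0.5 ug/mL dispensed) in pH 7.5 Tris buffer was preincubated 30 min with compound, then given a substrate mix of 0.016 mM NADPH and 2 mM alpha-KG for 80 min at room temperature; remaining NADPH was read by diaphorase/resazurin fluorescence.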
A549 tox = A549 cytotoxicity, counter-screen for Nrf2 inhibitors; A549 ARE-Fluc cells, CellTiter-Fluor viability, 18-24 h; 0.16% of 390,000 active; Potency, µM (titrated, usually from 46 µM), actives largely listed as inhibitors
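Cytotoxicity counterscreen: CellTiter-Fluor fluorescence was measured in A549 ARE_Fluc cells after 18-24 h of compound exposure in a concentration series. The subsequent BugLite luminescent read reports ARE-luciferase activity.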
Each line names hits and unclear results; the compound was inactive in the other large screens. Shown are actives, neighbours in structure and some others; about 3.8% of the full set was active somewhere. The call rests on the fitted dose curve; in most records, active means well fitted curve in the direction sought with a large enough effect; inconclusive means small, poorly fitted or top-dose-only effect, or another doubt; inactive means no such curve, though single readings can be large; an effect the other way counts as inactive or inconclusive.

COc1cc(-c2nnn(Cc3ccccc3C)n2)cc(OC)c1OC	ELG1 repair inh 23µM
COc1ccc(C2N(Cc3ccccc3)C(=O)c3ccccc3N2C)cc1COc1ccc(NC(C)=O)cc1 (stereo not drawn)	Nrf2 inh inconclusive (no result: ELG1 repair inh, Nrf2 activator, IDH1 R132H inh)
NS(=O)(=O)c1ccc(N=Nc2c(-c3ccccc3)[nH]n(-c3nc(-c4ccccc4)cs3)c2=O)cc1	Nrf2 inh 4.6µM, ELG1 repair inh 5.2µM, A549 tox inconclusive
CCCCn1ccnc1C(=O)c1cc(S(=O)(=O)N2CCOCC2)ccc1C	ELG1 repair inh 6.5µM (no result: Nrf2 inh)
O=C(Nc1cccnc1)c1ccc2nc(-c3ccccc3)c(-c3ccccc3)nc2c1	ELG1 repair inh 23µM
CCOc1ccc(S(=O)(=O)c2c(C(=O)c3ccc(C)cc3)cnc3cc4c(cc23)OCCO4)cc1	none
O=C(Nc1nccs1)c1ccc(Cl)c(S(=O)(=O)N2CCOCC2)c1	ELG1 repair inh 21µM
COc1ccc(C(=O)C2CCCN(C(=O)c3noc4c3CCCC4)C2)c(C)c1 (stereo not drawn)	ELG1 repair inh 26µM
CCc1ccccc1NC(=O)c1noc2c1CC(C(C)(C)C)CC2 (stereo not drawn)	none (no result: ELG1 repair inh)
C[C@@H](NC(=O)c1[nH]cnc1C(=O)Nc1ccccc1)c1ccccc1	Nrf2 inh 23µM, ELG1 repair inh inconclusive
CCC(=O)OCC(=O)C1(OC(=O)CC)[C@H](C)C[C@H]2[C@H]3[C@H]([C@@H](O)C[C@@]21C)[C@@]1(C)C=CC(=O)C=C1C[C@H]3Cl (stereo partly drawn)	Nrf2 inh 0.052µM
N=c1c2c(ncn1-c1ccccc1)Oc1ccc3ccccc3c1C2c1ccc2c(c1)CCO2 (stereo not drawn)	Nrf2 inh inconclusive, A549 tox 16µM (no result: ELG1 repair inh, Nrf2 activator, IDH1 R132H inh)
CC(/C=C/c1ccco1)=N/NC(=O)Cc1cccs1	Nrf2 activator inconclusive
O=C(C1CCN(S(=O)(=O)c2cccc3cccnc23)CC1)N1CCN(c2ccccn2)CC1	none
Cc1noc(C)c1CSc1nc2ccccc2nc1NS(=O)(=O)c1ccc(Cl)cc1	Nrf2 inh 9.2µM, ELG1 repair inh 13µM, A549 tox inconclusive
O=C(/C=C\c1ccccc1OC(=O)c1ccccc1F)c1cc2ccccc2o1	Nrf2 inh inconclusive, ELG1 repair inh inconclusive, Nrf2 activator 11µM, A549 tox inconclusive
O=C(Cn1sc2ccccc2c1=O)Nc1ccccc1	Nrf2 activator inconclusive (no result: Nrf2 inh, ELG1 repair inh, A549 tox)
COc1cc(Cl)ccc1NC(=O)COc1ccccc1C(=O)N1CCN(c2ccc(O)cc2)CC1	ELG1 repair inh 13µM (no result: Nrf2 inh)
CN(c1cccc(NC(=O)c2ccc(N(C)S(=O)(=O)c3ccccc3)cc2)c1)S(C)(=O)=O	Nrf2 inh 15µM, ELG1 repair inh 16µM
O=C(NCCc1csc(-c2cccnc2)n1)c1ccc(Br)o1	ELG1 repair inh 12µM
Cc1cc(C)n(-c2ccc(C(=O)Nc3ccc(S(=O)(=O)NCc4ccco4)cc3)cc2)n1	Nrf2 inh 26µM, ELG1 repair inh inconclusive, A549 tox inconclusive
Cn1c(SCC(=O)N/N=C/c2ccco2)nc2ccccc21	Nrf2 inh inconclusive
COc1cc(-c2c(C#N)c(N)nc3c2CCCC3)cc(OC)c1OC	none
O=C(CSc1nc2ccccc2s1)N/N=C/c1ccco1	Nrf2 activator 5.01µM
O=C(O)c1nn(CCOc2cccc(Br)c2)c(=O)c2ccccc12	none
CCn1c(=O)[nH]c2cc(C(=O)Nc3cc(C)cc(C)c3)ccc2c1=O	Nrf2 inh 16.4µM, ELG1 repair inh inconclusive
CC(=O)c1sc(NC(=O)CCS(=O)(=O)c2ccc(F)cc2)nc1C	Nrf2 activator inconclusive (no result: Nrf2 inh, ELG1 repair inh, A549 tox)
Cc1cccc(C(=O)Nc2cccc(C(=O)OCc3cc(=O)n4nc(C5CC5)sc4n3)c2)c1	none (no result: Nrf2 inh, ELG1 repair inh)
O=C(N/N=C/c1ccc2cccc(OCc3ccccc3)c2n1)c1ccc(Br)cc1	Nrf2 inh inconclusive, ELG1 repair inh 16µM
CC(=O)Nc1nc(C)c(-c2csc(Nc3cccc(C(C)=O)c3)n2)s1	Nrf2 inh inconclusive, ELG1 repair inh 5.8µM, A549 tox inconclusive
N#CC(=C1C=CC(=NO)C(Cl)=C1)c1ccc(Cl)cc1	Nrf2 activator inconclusive, IDH1 R132H inh inconclusive (no result: ELG1 repair inh)
COC(=O)c1ccc(Cn2cnc3c(cnn3-c3ccc(F)cc3)c2=O)o1	none
CCOC(=O)c1cnc2ccc(OCC)cc2c1N1CCN(c2ccccc2OC)CC1	Nrf2 inh inconclusive, ELG1 repair inh 14.6µM, A549 tox inconclusive
COC(=O)c1ccccc1NC(=O)c1ccc(-c2nc(CSc3ccc(C)cc3)c(C)o2)cc1	Nrf2 inh inconclusive (no result: ELG1 repair inh)
O=C(Cc1ccc([N+](=O)[O-])cc1)N/N=C/c1ccc([N+](=O)[O-])o1	Nrf2 inh 21µM, ELG1 repair inh inconclusive
CC1(C)OC2CC3C4CCC5=CC(=O)CCC5(C)C4(F)C(O)CC3(C)C2(C(=O)CO)O1 (stereo not drawn)	Nrf2 inh 0.0052µM (no result: ELG1 repair inh)
O=S(=O)(c1ccc2c(c1)C(=NO)c1cc(S(=O)(=O)N3CCCCC3)ccc1-2)N1CCCCC1	Nrf2 inh inconclusive, ELG1 repair inh inconclusive, A549 tox inconclusive
CS(=O)(=O)N1CCC(Oc2cccc(C(=O)NCCCC3CCCC3)c2)CC1	Nrf2 inh 26µM (no result: ELG1 repair inh)
C[C@@H](NC(=O)c1[nH]cnc1C(=O)Nc1ccc(Cl)cc1)c1ccccc1	Nrf2 inh 5.8µM, ELG1 repair inh inconclusive, A549 tox 18µM
COc1ccccc1S(=O)(=O)N1CCN(c2nc(-c3cccs3)nc3ccccc23)CC1	none (no result: ELG1 repair inh, Nrf2 activator, IDH1 R132H inh)
Cc1sc2nc(C3CC3)nc(N3CCN(C(=O)c4ccc(Cl)cc4)CC3)c2c1C	Nrf2 inh inconclusive, ELG1 repair inh 23µM
CC(=O)Nc1ccc(NC2=C/C(=N/S(=O)(=O)c3cccs3)c3ccccc3C2=O)cc1	ELG1 repair inh 1.6µM
Cc1nn(C)c(C)c1CN(C)C(=O)c1nn2c(c1Br)NC(c1cccs1)CC2C(F)(F)F (stereo not drawn)	Nrf2 inh 8.2µM
CS(=O)(=O)N(CCC#N)Cc1ccc(/C=C2\C(=O)Nc3ccccc32)o1	Nrf2 inh inconclusive, ELG1 repair inh 7.3µM
CCn1cc(C(=O)NCc2cccc(F)c2)c(=O)c2cc(F)c(N3CCN(C(=O)c4ccco4)CC3)cc21	Nrf2 inh inconclusive, ELG1 repair inh 13µM, A549 tox inconclusive
NS(=O)(=O)c1cccc(NC(=O)CSc2n[nH]c(-c3ccccc3Br)n2)c1	none (no result: ELG1 repair inh)
Cc1cc2c(s1)c1cnn(Cc3ccc(C(C)C)cc3)c(=O)c1n2C	none (no result: ELG1 repair inh, Nrf2 activator, IDH1 R132H inh)
Oc1ccc(Cl)cc1/C=C/c1ccc2cccc(O)c2n1	Nrf2 inh inconclusive, Nrf2 activator inconclusive
CCOc1ccccc1NS(=O)(=O)c1ccc2c(c1)CC(C)N2C(=O)C1CC1 (stereo not drawn)	Nrf2 inh inconclusive (no result: ELG1 repair inh)
COc1ccc(Br)cc1C(=O)Nc1cccc(-c2nnc(-c3ccco3)o2)c1	none (no result: ELG1 repair inh)
O=C(Nc1ccccc1)c1ccc(-n2nncc2-c2ccccc2)cc1	Nrf2 inh inconclusive (no result: ELG1 repair inh, Nrf2 activator, IDH1 R132H inh)
Cc1ccc(S(=O)(=O)N2CCN(c3nc(-c4ccco4)nc4ccccc34)CC2)cc1	none (no result: ELG1 repair inh, Nrf2 activator, IDH1 R132H inh)
O=C(OCC#CCSc1nnc(-c2cccc3ccccc23)o1)c1ccc(F)cc1F	none (no result: ELG1 repair inh, Nrf2 activator, IDH1 R132H inh)
CN(C)S(=O)(=O)c1cccc(C(=O)Nc2ccc(C(=O)Nc3cccc(S(N)(=O)=O)c3)cc2)c1	none
NC(=S)N=Nc1c(O)n(CCCl)c2ccc(Br)cc12	ELG1 repair inh 14.6µM
CC(=O)Nc1ccc(C(=O)Nc2cccc(S(=O)(=O)N(C)c3ccccc3)c2)cc1	Nrf2 inh inconclusive, ELG1 repair inh inconclusive
